ChEMBL document CHEMBL1201862, “PubChem BioAssay data set” (2004)
The whole screen tested about 400,000 compounds, of which about 2,100 (0.53%) were called active. Roughly 14% stayed inconclusive and do not appear here. How the calls were made is not given here. Only a selection was taken, and actives are over-represented in it overall.

Target: Ataxin-2 (Homo sapiens) (UniProt Q99700)
Test: qHTS for Inhibitors of ATXN expression.
Type: functional

Ataxin-2 (Homo sapiens), sequence (Q99700 whole entry): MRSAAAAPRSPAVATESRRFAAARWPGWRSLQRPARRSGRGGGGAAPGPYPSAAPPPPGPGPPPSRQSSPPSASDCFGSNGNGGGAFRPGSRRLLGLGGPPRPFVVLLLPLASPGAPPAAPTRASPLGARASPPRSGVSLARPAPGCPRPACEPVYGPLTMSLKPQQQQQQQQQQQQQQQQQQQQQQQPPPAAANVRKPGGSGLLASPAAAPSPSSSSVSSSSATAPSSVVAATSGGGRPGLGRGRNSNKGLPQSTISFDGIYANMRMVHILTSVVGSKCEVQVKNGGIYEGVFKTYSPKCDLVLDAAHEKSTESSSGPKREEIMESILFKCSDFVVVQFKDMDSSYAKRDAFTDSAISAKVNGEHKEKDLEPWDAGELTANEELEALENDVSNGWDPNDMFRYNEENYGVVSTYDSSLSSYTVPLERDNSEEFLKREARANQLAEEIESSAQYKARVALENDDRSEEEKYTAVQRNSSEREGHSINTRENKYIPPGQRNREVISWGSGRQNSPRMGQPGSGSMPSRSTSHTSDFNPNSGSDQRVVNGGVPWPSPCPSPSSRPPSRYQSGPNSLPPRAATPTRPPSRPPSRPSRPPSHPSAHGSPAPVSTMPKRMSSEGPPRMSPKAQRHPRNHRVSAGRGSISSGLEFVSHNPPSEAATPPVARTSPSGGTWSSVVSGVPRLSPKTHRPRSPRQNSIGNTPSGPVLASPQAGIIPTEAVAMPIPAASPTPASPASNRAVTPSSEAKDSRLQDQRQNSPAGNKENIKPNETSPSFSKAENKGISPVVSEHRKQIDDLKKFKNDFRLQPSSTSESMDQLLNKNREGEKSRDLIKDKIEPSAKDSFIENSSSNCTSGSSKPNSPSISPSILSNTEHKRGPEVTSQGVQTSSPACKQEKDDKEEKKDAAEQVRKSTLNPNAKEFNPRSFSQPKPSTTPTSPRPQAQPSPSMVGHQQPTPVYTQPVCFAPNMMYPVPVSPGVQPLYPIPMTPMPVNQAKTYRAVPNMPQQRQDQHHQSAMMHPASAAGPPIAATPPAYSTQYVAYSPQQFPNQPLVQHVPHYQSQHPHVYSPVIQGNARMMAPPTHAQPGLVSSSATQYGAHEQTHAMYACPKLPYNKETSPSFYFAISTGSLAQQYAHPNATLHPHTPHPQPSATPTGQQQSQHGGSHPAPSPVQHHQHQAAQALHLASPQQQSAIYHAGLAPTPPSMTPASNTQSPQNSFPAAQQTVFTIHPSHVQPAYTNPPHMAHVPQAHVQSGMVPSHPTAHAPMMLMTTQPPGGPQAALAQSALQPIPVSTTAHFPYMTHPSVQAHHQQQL

Question: Which Potency does the source give for `COc1ccc(Cc2n[nH]c(=S)n(N)c2=O)cc1` here?
Answer: Its Potency is “inactive”.

Question: `COCCNC(=O)c1c(N)n(-c2cccc(C)c2)c2nc3ccccc3nc12` was tested. Which Potency did it give?
Answer: Its Potency is “inactive”.

Question: `N#Cc1ccccc1S(=O)(=O)N1CCN(C(=O)CCC2CCCC2)CC1` was tested. Which Potency did it give?
Answer: Its Potency is “inactive”.

Question: `COc1cc(C(CCN2CCCC2)c2c(OC)cc(OC)c3c(-c4ccccc4)cc(=O)oc23)cc(OC)c1OC` (stereo not drawn) was tested. Which Potency did it give?
Answer: Its Potency is 22.4 µM (active).

Question: How did the Potency turn out when `COc1cc2ccccc2nn1` was run?
Answer: Its Potency is “inactive”.

Question: Which Potency does the source give for `O=C(CN1C(=O)NC2(CCCCC2)C1=O)Oc1ccc2ccc(=O)oc2c1` here?
Answer: Its Potency is “inactive”.

Question: Which Potency does the source give for `O=C(C=Cc1ccccn1)c1ccccc1` here?
Answer: Its Potency is 35.5 µM (active).

Question: `CN(CCC#N)C(=O)COC(=O)c1ccccc1C(=O)c1ccc(Cl)c([N+](=O)[O-])c1` was tested. Which Potency did it give?
Answer: The Potency was 29.9 µM (active).

Question: With `O=C(/C=C/c1cn(CC(O)CN2CCCCCC2)c2ccccc12)c1cccs1` (stereo not drawn) as the compound, how does the Potency read?
Answer: The Potency was “inactive”.

Question: How did the Potency turn out when `CNC(=O)/C(C#N)=C/c1c(N2CCN(c3cccc(Cl)c3)CC2)nc2c(C)cccn2c1=O` was run?
Answer: Its Potency is “inactive”.

Question: How did the Potency turn out when `CC(Nc1nc(-c2ccc(F)cc2)cs1)c1nc2cc(Cl)c(Cl)cc2n1CCCO` (stereo not drawn) was run?
Answer: The Potency was 39.8 µM (active).

Question: With `O=C(COC(=O)c1c2c(nc3ccccc13)/C(=C\c1ccco1)CC2)NC1CCCC1` as the compound, how does the Potency read?
Answer: The Potency was “inactive”.

Question: For `CCOc1ccc(N2C(=O)/C(=C\NNc3nnc(C)c(O)n3)c3ccccc3C2=O)cc1`, which Potency is on record?
Answer: The Potency was “inactive”.

Question: How did the Potency turn out when `Oc1ccc2ccccc2c1N=Nc1ccccn1` was run?
Answer: The Potency was 14.1 µM (active).

Question: For `Cc1cnc(NC(=O)c2cc(-c3ccccc3)nn2-c2ccccc2)s1`, which Potency is on record?
Answer: The Potency was “inactive”.

Question: With `COc1cccc(C(=O)COC(=O)CCC(=O)c2ccccc2)c1` as the compound, how does the Potency read?
Answer: Its Potency is “inactive”.

Question: For `COc1cc2c(cc1OC)CN(Cc1cc(=O)n3c(-c4ccccc4)csc3n1)CC2`, which Potency is on record?
Answer: The Potency was “inactive”.

Question: For `COc1ccccc1OCCn1c(C)c(C=O)c2ccccc21`, which Potency is on record?
Answer: Its Potency is “inactive”.

Question: `Cc1cccc(N2C(=O)c3ccccc3C2=O)n1` was tested. Which Potency did it give?
Answer: Its Potency is “inactive”.

Question: How did the Potency turn out when `CCOC(=O)c1c(N=C(S)N2CCOCC2)sc(C)c1C` was run?
Answer: Its Potency is “inactive”.

Question: How did the Potency turn out when `CCOC(=O)C1=C(C)N=c2sc(=Cc3ccc(OCC(=O)O)cc3)c(=O)n2C1c1ccc(SC)cc1` (stereo not drawn) was run?
Answer: The Potency was “inactive”.

Question: For `CN(C)c1ccc(/C=C/c2nc3ccccc3s2)cc1`, which Potency is on record?
Answer: The Potency was “inactive”.

Question: How did the Potency turn out when `Cc1ccc(C)c(OCCn2nnc3ccccc32)c1` was run?
Answer: Its Potency is “inactive”.

Question: With `COc1cccc(/C=N/n2c(SC)nnc2-c2ccccc2)c1O` as the compound, how does the Potency read?
Answer: The Potency was “inactive”.

Question: How did the Potency turn out when `CC1(C)Nc2ccccc2C(=O)N1c1ccc(Br)cc1` was run?
Answer: The Potency was “inactive”.

Question: Which Potency does the source give for `O=C(CCl)NNc1nc(-c2ccccc2)c2cc(Cl)ccc2n1` here?
Answer: The Potency was 1.58 µM (active).

Question: How did the Potency turn out when `O=C(Cc1csc(Nc2nc(S)nc3ccccc23)n1)NCCCN1CCN(c2ccccc2F)CC1` was run?
Answer: Its Potency is “inactive”.

Question: With `CCOC(=O)CNc1c(-c2ccc(Cl)cc2)nc2cnccn12` as the compound, how does the Potency read?
Answer: Its Potency is “inactive”.

Question: For `COc1ccc(-c2c(C#N)c(N)nc3sc(C(=O)c4ccccc4)c(N)c23)cc1`, which Potency is on record?
Answer: The Potency was “inactive”.

Question: For `CCN1CCN(c2cc(-c3ccccc3)nc3cc(-c4cccc(F)c4)nn23)CC1`, which Potency is on record?
Answer: Its Potency is 17.8 µM (active).

Question: For `CCOC(=O)c1c(NC(=O)c2ccc(S(=O)(=O)N(CC(C)C)CC(C)C)cc2)sc2c1CCN(CC)C2`, which Potency is on record?
Answer: Its Potency is “inactive”.

Question: For `CCn1nc(NC(=O)c2cccs2)c2cc3ccccc3nc21`, which Potency is on record?
Answer: Its Potency is “inactive”.

Question: How did the Potency turn out when `CCC(C)[C@H]1CN=C(S)N1CCc1cc(C(F)(F)F)cc(C(F)(F)F)c1` (stereo partly drawn) was run?
Answer: Its Potency is 35.5 µM (active).

Question: `Cc1c(O)ccc2cc(S(=O)(=O)c3ccccc3)c(=O)oc12` was tested. Which Potency did it give?
Answer: Its Potency is “inactive”.

Question: With `CN1CCN(c2ccc([N+](=O)[O-])c(-n3nc(-c4ccccc4)c4ccccc4c3=O)c2)CC1` as the compound, how does the Potency read?
Answer: The Potency was 35.5 µM (active).

Question: How did the Potency turn out when `Cc1cc(N/N=C/c2ccc([N+](=O)[O-])o2)nc2ccccc12` was run?
Answer: The Potency was “inactive”.

Question: For `O=C(CCCCCn1c(=S)[nH]c2ccc(N3CCOCC3)cc2c1=O)NCc1ccccc1Cl`, which Potency is on record?
Answer: The Potency was “inactive”.

Question: For `COc1cccc(C2=CC(c3ccccc3F)n3ncc(C(=O)Nc4ccc(F)cc4)c3N2)c1` (stereo not drawn), which Potency is on record?
Answer: The Potency was “inactive”.

Question: `O=c1cc(CSc2nc(O)c3ccccc3n2)c2ccc(O)cc2o1` was tested. Which Potency did it give?
Answer: The Potency was “inactive”.

Question: `CC1CCCN(C(=S)SCC(=O)c2cc(Br)cc(Br)c2O)C1` (stereo not drawn) was tested. Which Potency did it give?
Answer: The Potency was “inactive”.

Question: How did the Potency turn out when `CN1/C(=C\C(=O)c2cccc(S(=O)(=O)N3CCCCC3)c2)C(C)(C)c2ccccc21` was run?
Answer: The Potency was “inactive”.

Question: For `O=C(NCCc1csc(-c2cccnc2)n1)c1ccc(Br)o1`, which Potency is on record?
Answer: The Potency was “inactive”.

Question: For `CC(C)(C)c1ccc(CN2N=Nc3ccccc3S2(=O)=O)cc1`, which Potency is on record?
Answer: The Potency was 39.8 µM (active).

Question: `COCc1cc(O)nc(-c2ccc(C(F)(F)F)cc2)n1` was tested. Which Potency did it give?
Answer: Its Potency is “inactive”.

Question: Which Potency does the source give for `O=c1[nH]c(=O)n(-c2cc(Br)c(O)c(Br)c2)cc1Br` here?
Answer: Its Potency is “inactive”.

Question: Which Potency does the source give for `Cc1ccc(NNC2=C3N=NN=C3C=CC2=O)cc1` here?
Answer: Its Potency is 44.7 µM (active).

Question: How did the Potency turn out when `COc1cc(CNCCc2c[nH]c3ccccc23)ccc1OCc1ccc(F)cc1` was run?
Answer: The Potency was 35.5 µM (active).

Question: With `Cc1ccc(S(=O)(=O)c2cc3ccccc3oc2=O)cc1` as the compound, how does the Potency read?
Answer: The Potency was “inactive”.

Question: How did the Potency turn out when `COc1ccc2c(c1)/C(=C\c1cccc(/C=C3/C(=O)Nc4ccc(OC)cc43)n1)C(=O)N2` was run?
Answer: Its Potency is 0.891 µM (active).

Question: With `Cc1cccn2c(Nc3ccc4c(c3)OCCO4)c(-c3ccc(Br)o3)nc12` as the compound, how does the Potency read?
Answer: Its Potency is 39.8 µM (active).

Question: With `COc1cc(/C=C2/C(=N)N3C(SC)=NSC3=NC2=O)ccc1OC(=O)c1ccco1` as the compound, how does the Potency read?
Answer: Its Potency is “inactive”.

Question: For `CCc1cccc2sc(N3CCN(C(=O)c4ccc([N+](=O)[O-])o4)CC3)nc12`, which Potency is on record?
Answer: The Potency was 39.8 µM (active).

Question: For `O=C(O)c1ccc(S(=O)(=O)N2CCN(c3ccccn3)CC2)cc1`, which Potency is on record?
Answer: Its Potency is “inactive”.

Question: With `CCN(C(=O)c1cc2c(=O)n3ccccc3nc2s1)C1CCCCC1` as the compound, how does the Potency read?
Answer: Its Potency is “inactive”.

Question: How did the Potency turn out when `CCc1cnc(Nc2nc(C(N)Cc3ccc(F)cc3)cs2)nc1` (stereo not drawn) was run?
Answer: Its Potency is 25.1 µM (active).

Question: For `Cc1cc(C)c2c(N)c(C(=O)N/N=C/c3cccnc3)sc2n1`, which Potency is on record?
Answer: Its Potency is “inactive”.

Question: `O=C(Oc1c(-c2ccccc2Cl)oc2ccccc2c1=O)c1ccc(Cl)cc1` was tested. Which Potency did it give?
Answer: The Potency was “inactive”.

Question: For `Nc1nc(N)c2nc(-c3ccccc3)c(N)nc2n1`, which Potency is on record?
Answer: Its Potency is “inactive”.

Question: With `O=C(O)c1ccc(CNCc2ccccc2F)cc1` as the compound, how does the Potency read?
Answer: The Potency was “inactive”.

Question: `COc1ccc(C2C=C(c3ccc(F)cc3)Nc3nc(-c4ccc(Cl)cc4)nn32)cc1` (stereo not drawn) was tested. Which Potency did it give?
Answer: The Potency was “inactive”.

Question: Which Potency does the source give for `CNC(=O)c1ccc(-c2sc3nc(N4CCOCC4)c4c(c3c2N)CCCC4)o1` here?
Answer: Its Potency is “inactive”.

Question: `O=C(Cn1c(=O)oc2ccc(Cl)cc21)NC1CCCCC1` was tested. Which Potency did it give?
Answer: The Potency was “inactive”.

Question: Which Potency does the source give for `CCOc1nc(Nc2ccc([N+](=O)[O-])cc2)nc(NC(C)(C)C)n1` here?
Answer: Its Potency is “inactive”.
